FBPA Giardia inh = inhibitors of Giardia lamblia fructose-1,6-bisphosphate aldolase; A8B2U2; purified Giardia FBPA; Potency, µM (top dose mostly 59.6 µM), actives largely listed as inhibitors; hit rate 0.71% among 290,000; AID 2451; further: nearly all actives have a fitted effect of over 55% in size
Target sequence (A8B2U2 whole entry, looked up): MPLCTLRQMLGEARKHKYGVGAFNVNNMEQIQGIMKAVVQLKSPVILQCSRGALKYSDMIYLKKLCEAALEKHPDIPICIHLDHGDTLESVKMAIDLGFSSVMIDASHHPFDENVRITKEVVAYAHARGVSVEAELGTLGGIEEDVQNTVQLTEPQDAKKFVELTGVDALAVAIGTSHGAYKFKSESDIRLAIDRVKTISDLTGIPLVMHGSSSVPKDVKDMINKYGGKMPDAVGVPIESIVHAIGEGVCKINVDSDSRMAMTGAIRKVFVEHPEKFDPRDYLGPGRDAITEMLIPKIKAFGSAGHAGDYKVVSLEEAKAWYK
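40 nM FBPA preincubated 10 min at RT with compound (up to 57.5 uM final), then substrate plus GAPDH/TPI/NAD/arsenate coupling and diaphorase/resazurin added. Fluorescence read after 20 min at RT, 525/598 nm.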
LmPK inh = blocks Leishmania mexicana pyruvate kinase activity; purified LmPK, Kinase-Glo ATP luminescence, 1 h; Potency, µM (doses to about 57.5 µM), actives largely listed as inhibitors; hit rate 0.37% among 290,000
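qHTS format; LmPK 0.1 nM; substrates PEP 0.5 mM and ADP 0.1 mM. One-hour room-temperature incubation, then coupled luciferase luminescence; 0.5 nM enzyme wells mark activation.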
Cycloheximide cs = counter-screen for Shiga toxin inhibitors: cycloheximide protein synthesis inhibition; cell reporter, cycloheximide protein synthesis inhibition counterscreen; AID 2314; hit rate 12% among 300,000; max response, %; in the data active means max response mostly above about 13%, no sharp cut-off; inactive means mostly below about 14%; further: read at 38.3 µM for the half of the compounds with a filed dose
Shiga inhibitor = blocks Shiga toxin action in Vero cells | Vero cells, Shiga toxin protein synthesis inhibition reporter | inhibition, % at 38.7 µM | hit rate 9.2% among 290,000; in the data active means inhibition mostly above about 28%, no sharp cut-off; inactive means mostly below about 43%
Tb PYK inh = inhibitors of Trypanosoma brucei pyruvate kinase; Potency, µM (top dose mostly 76.8 µM), most hits filed as inhibitors; TbPYK enzyme, Kinase-Glo Plus ATP luminescence, 45 min; AID 624173; hit rate 0.12% among 410,000; Q57TT1; further: nearly all actives have a fitted effect of over 50% in size
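Readout: single end-point luminescence (Kinase-Glo Plus, 10 min). Reaction conditions were TbPYK/substrate plus 130 uM ADP, 45 min at RT, pH 7.2 TEA buffer. No-enzyme wells served as controls, and data were normalized before concentration-response fitting.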
Sm TGR inh = S. mansoni TGR enzyme inhibition; Q962Y6; purified TGR, DTNB reduction, TNB absorbance 405 nm; Potency, µM (titrated, usually from 114 µM), usual class: inhibitors; hit rate 3% among 360,000; AID 485364; further: nearly all actives have a fitted effect of over 60% in size
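First, TGR (20 nM dispensed) and NADPH were mixed with compound. Second, a 15 min room-temperature incubation followed. Third, further NADPH and then DTNB were added to start the reaction. Finally, TNB absorbance was monitored kinetically.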
Numbers stand for hits; 0 = inactive; ? = inconclusive; - = no result shown; ! = a repeat was not active; [ ] = another dose, or the depositor's remark. The full list was thinned out, with hits kept by preference. Unless noted, the call rests on the fitted dose curve; in most records, active means well fitted curve in the direction sought with a large enough effect; inconclusive means small, poorly fitted or top-dose-only effect, or another doubt; inactive means no such curve, though single readings can be large; an effect the other way counts as inactive or inconclusive.

SMILES	FBPA Giardia inh	LmPK inh	Cycloheximide cs	Shiga inhibitor	Tb PYK inh	Sm TGR inh
C[C@@H]1CN([C@@H](C)CO)C(=O)c2cc(NC(=O)C3CCCCC3)ccc2O[C@@H](C)CCCCO[C@H]1CN(C)S(=O)(=O)c1ccc(Cl)cc1	-	-	-	-	0	-
COCCNC(=O)C1(C)CCCN(Cc2cc(-c3ccccc3)on2)C1 (configuration not stated)	-	-	-	-	0	-
Clc1ccc(-c2cc(COc3ccccc3)on2)cc1	0	0	38	105	0	0
COC1C=CO[C@@]2(C)Oc3c(C)c(O)c4c(O)c(c(C=NN5CCN(C)CC5)c(O)c4c3C2=O)NC(=O)/C(C)=C\C=CC(C)C(O)[C@@H](C)C(O)C(C)[C@H](OC(C)=O)C1C (some centres not stated)	?	-	-	-	0	-
c1ccc(OCCn2cnc3ccccc32)cc1	0	0	29	0	0	0
COC(=O)c1ccc(COC(=O)CNC(=O)c2ccc(-c3ccccc3)cc2)cc1	0	0	68	46	0	0
N#Cc1nc(-c2ccc(COc3ccc(Cl)cc3)o2)oc1N1CCC(C(N)=O)CC1	-	-	-	-	0	0
O=S(=O)(c1ccc2c(c1)OCCO2)N1CCN(S(=O)(=O)c2cccc[n+]2[O-])CC1	-	-	0	0	-	-
COCOCCn1cc(CN2CCS(=O)(=O)N(Cc3ccc(-c4cccc(N(C)C)c4)cc3)C(C(C)C)C2=O)nn1 (configuration not stated)	-	-	-	-	0	-
O=C(NCc1cccc(C(F)(F)F)c1)c1cc(Cl)cc(Cl)c1	0	0	0	0	0	0
O=C(NCc1cccs1)c1ccccc1F	0	0	12	0	0	0
O=C1c2ccncc2C(=O)N1CO	0	0	0	0	0	50µM
COc1ccc(-c2nc(CNC(=O)NC3CCCCC3)c(C)o2)cc1	-	-	-	-	0	0
COc1cccc(C(=O)Oc2ccc(/C=N/Nc3ccc(C(=O)O)cc3)cc2OC)c1	0	0	33	-	0	0
O=C(NCc1ccco1)c1ccc(N2CCOCC2)c([N+](=O)[O-])c1	0	0	0	0	0	-
CCCn1cnc2cc(NCc3cccc(OC)c3)ccc21	0	0	24	35	0	0
CCc1ccc(-c2nc(CS(=O)CC(=O)NCCCN3CCOCC3)c(C)o2)cc1 (configuration not stated)	-	0	0	0	0	35.5µM
COc1ccc(C(=O)N/N=C(/C)c2cccc(NC(=O)c3ccncc3)c2)cc1OC	-	0	0	0	0	0
O=C(Cn1nnc(-c2ccc3c(c2)OCO3)n1)Nc1ccccc1C(=O)O	-	0	31.5	41.3	0	0
CC(Sc1nnc(NC2CCCCC2)s1)C(=O)Nc1ccc2c(c1)C(=O)c1ccccc1C2=O (configuration not stated)	0	0	26	76	0	0
COc1ccccc1N1CCN(S(=O)(=O)CCNC(=O)CC2CCCC2)CC1	-	-	-	-	0	-
CCOc1cccc(/C(O)=C2/C(=O)C(=O)N(CCOC)C2c2ccco2)c1 (configuration not stated)	0	0	20	45	0	0
O=C(Nc1ccc(-c2csc(-c3ccccc3)n2)cc1)c1ccccc1Cl	-	0	0	0	0	0
COC(=O)c1[nH]c2cc(OC)ccc2c1NC(=O)c1c(F)cccc1F	0	0	0	0	0	0
CN(CCCN1CCCCC1)C(=O)c1cc(COc2ccc(F)cc2F)on1	0	0	0	0	0	0
SMILES	FBPA Giardia inh	LmPK inh	Cycloheximide cs	Shiga inhibitor	Tb PYK inh	Sm TGR inh
CC(NC(=O)c1cc(-c2ccccn2)nc2ccc(Cl)cc12)C1CCCO1 (configuration not stated)	-	0	0	0	0	0
COc1ccc(C2=NOC(C(=O)N3CCOCC3)C2)cc1OC (configuration not stated)	0	0	18	50	0	0
COc1ccc(OC(=O)c2c(C)nn(-c3ccccc3)c2C)cc1	0	0	52.2	69.9	0	0
CCc1cc(C(=O)Nc2ccc(OC)nc2)sc1C	-	-	-	-	0	0
CN(C)c1ccc(/C=C/c2cc[n+](C)cc2)cc1	0	0	0	0	0	0
COc1ccc(Cn2c(C(=O)O)c(CNCCc3ccco3)c3ccc(C)cc32)cc1	-	-	-	-	0	0
COCCCN1C(=O)C(CC(=O)NCCCN(C)C)CC(C(=O)N2CCCCCC2)=C1C (configuration not stated)	-	-	-	-	0	-
Cc1cnc(NC(=O)c2cncc(Br)c2)s1	0	0	29.8	53.2	0	0
O=C(COc1ccc(Cl)cc1)Nc1cc(-c2ccccc2)no1	-	-	-	-	0	0
Cc1cc(NC(=O)COc2ccccc2)ccc1Cl	0	0	49.8	107.1	0	0
COc1cc(CN2CCCCC2C(=O)Nc2ccc(Oc3ccccc3)nc2)ccc1O (configuration not stated)	0	0	55	81	0	1.8µM
Cc1[nH]n(-c2ccccc2)c(=O)c1C=Nc1ccc(S(=O)(=O)N(C)C)cc1	0	0	0	0	0	0
CC1CN(C(=O)Nc2ccc(C(=O)NCc3ccccc3F)cc2)c2ccccc2S1 (configuration not stated)	-	-	-	-	0	0
COc1ccc(C=NCCc2ccc(OC)c(OC)c2)cc1OC	-	-	-	-	0	-
N#Cc1ccc(C(=O)OCC(=O)N2CCOCC2)cc1	0	0	0	0	0	0
Cc1cc(C)[n+]2n1C(=O)C(c1ccccc1)=C2[O-]	0	0	32.8!	0	0	0
Nc1nc(CSc2nc3ccccc3s2)nc(N2CCOCC2)n1	0	0	15	0	0	-
Cc1[nH]c2ccccc2c1C(=O)CSC(=S)N(C)C	0	0	29.8	73.8	0	0
CCNc1ccc(Br)cc(C(=O)/C=C/c2ccc(Cl)cc2Cl)c1=O	?	0	0	0	0	2.2µM
Cc1ccc(CC(=O)Nc2nnc(-c3ccc(F)cc3)o2)c(C)c1	0	0	0	0	0	0
Cc1ccc(N2C(=O)[C@@H]3C(c4cccnc4)=NO[C@@H]3C2=O)cc1	0	0	0	0	0	7.94µM
CCOc1c(Cl)cc(CNc2ccc(N3CCCC3)cc2)cc1OC	?	0	0	0	?	13µM
O=C(c1cc(-c2ccc(Cl)cc2)on1)N1CCCCCC1	0	0	27	109	0	0
Cc1sc2nc3n(c(=O)c2c1C)Cc1ccccc1-3	0	?	33.7	77.1	-	0
CC/C(=C\c1oc2cc3ccccc3cc2[n+]1CC)Nc1ccccc1	?	0	0	0	0	20µM
COC(=O)CCCN1C(=O)c2cccc3cccc(c23)C1=O	0	0	24	0	0	0

Assay outcomes (PubChem)
